In this assay the target is Eukaryotic translation initiation factor 4H (Homo sapiens) (UniProt Q15056). Put plainly: human eIF4H binding inhibitors, primary screen, translation initiation inhibitor project, biochemical, uHTS, fluorescence polarization (AID 2012).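 Further: calls also rest on retests at 20 µM and on dose response follow-up.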 Particulars: eIF4H fluorescence polarization binding assay, stronger effect = higher value.

Hit rate of the full screen: of about 290,000 compounds, about 2,700 (0.93%) were called active. This is one part of a sample in which actives are shown more often than they occur. How the calls were made is not given here.

For the molecule `O=c1[nH]c(/C=C\c2cccc(C(F)(F)F)c2)nc(O)c1[N+](=O)[O-]`, the inhibition (at 35 µM) is 3.5% (inactive).

In the case of `COc1cc(C(=O)OCC(=O)NC(C)CCc2ccccc2)cc(OC)c1OC` (centres undefined), for the setting “at 35 µM”, the inhibition was 5.2% (inactive).

On to `Fc1ccccc1CNC(=S)Nc1ccc(Cl)cc1`, for which the inhibition runs as follows: (at 35 µM) 0.6% (active); (confirmation average, at 20 µM) 106%.

For the molecule `COCCCNC(=O)Cc1ccc(-n2c(C)nc3cccnc32)cc1`, the inhibition is 63.6% (inactive) (at 35 µM) and 13.7% (confirmation average, at 20 µM).

As to `Cc1ccccc1CN1CCC(C(=O)Nc2ccc(Oc3cccnc3)cc2)CC1`, the inhibition (at 35 µM) is -4.5% (inactive).

Regarding `CC(C)(C)C1C/C(=C/c2ccco2)C(=O)/C(=C/c2ccco2)C1` (centres undefined), the inhibition (at 35 µM) is 71.6% (active) and the inhibition (confirmation average, at 20 µM) worked out at 82.6%.

Take `O=C(CCCN1C(=O)/C(=C\c2ccco2)SC1=S)Nc1cccc2ccccc12`: the inhibition (at 35 µM) was 91.9% (inactive) and the inhibition (confirmation average, at 20 µM) is -11.3%.

As to `O=S(=O)(c1ccc(Br)cc1)c1nc(-c2ccccc2)oc1N1CCOCC1`, the inhibition (at 35 µM) was -5.9% (inactive).

With `CCCCOC(=O)c1[nH]c(C)c(C(=O)OC)c1C`, the inhibition (at 35 µM) is 4.8% (inactive).

`Cc1cccc(C(=O)NC(=S)N(C)C2CCCCC2)c1`: the inhibition (at 35 µM) was -8.7% (inactive).

`Cc1ccc(C)c(S(=O)(=O)N2CCN(C(=O)Nc3ccccc3)CC2)c1`: the inhibition (at 35 µM) is 4.3% (inactive).

For the molecule `CCN(CC)c1ccc(/C=N/Nc2nc(C)cc(C)n2)c(O)c1`, the inhibition is 83.3% (active) (at 35 µM) and 87.6% (confirmation average, at 20 µM).

Consider `COCC1CCN(C(=O)C2CCC(=O)N(Cc3cccc(C(F)(F)F)c3)C2)CC1` (centres undefined), for which the inhibition (at 35 µM) was -2.7% (inactive).

Regarding `Cc1ccc(N2NC(=O)/C(=C/C=C/c3ccco3)C2=O)cc1C`, the inhibition (at 35 µM) was 45.7% (inactive).

`O=C1c2ccccc2C(=O)N1CCOc1ccc(F)cc1`: the inhibition (at 35 µM) is 0.9% (inactive).

As to `COCCN1C=C2C(=O)C(C)(OC(=O)C3CCCC3)C(=O)C=C2C=C1c1ccsc1` (centres undefined), the inhibition (at 35 µM) was 98.2% (active).

Regarding `Cc1c(C)c2ccc(OCC(=O)N3CCC(C(=O)O)CC3)c(C)c2oc1=O`, the inhibition (at 35 µM) was -4% (inactive).

For the molecule `O=C1CCCC2=C1C(c1cccs1)CC(=O)N2c1ccc(F)cc1` (centres undefined), the inhibition (at 35 µM) was -3.5% (inactive).

In the case of `CSCCC(NC(=O)c1ccco1)C(=O)OCC(=O)Nc1ncc(Cl)c(C)c1Cl` (centres undefined), the inhibition (at 35 µM) is 4.5% (inactive).

For the molecule `COCCNC(=O)c1ccccc1NS(=O)(=O)c1ccc(C)c([N+](=O)[O-])c1`, the inhibition (at 35 µM) is 9.2% (inactive).

With `COc1cccc(C2Nc3cccc4cccc(c34)N2)c1`, the inhibition by setting is: (at 35 µM) 59.9% (active); (confirmation average, at 20 µM) 98.5%.

As to `COc1cc(/C=N/O)ccc1OCc1ccc([N+](=O)[O-])cc1`, the inhibition (at 35 µM) was 0.1% (inactive).

As to `O=C(Cn1cnc2ccccc21)N/N=C/c1ccco1`, the inhibition was 69.8% (inactive) (at 35 µM) and 2.9% (confirmation average, at 20 µM).

For the molecule `CCOC(=O)C1C(c2ccc(O)cc2)NC(=O)NC1(O)C(F)(F)F` (centres undefined), the inhibition (at 35 µM) was -0.5% (inactive).

In the case of `CN(CC(=O)Nc1c(Cl)cccc1Cl)C(=O)CNC(=O)C1CCCCC1`, the inhibition (at 35 µM) is -8.8% (inactive).

As for `CCCN(c1ccc(C)cc1)c1nc(=O)c2cccnc2s1`, the inhibition (at 35 µM) was 91.1% (active).

With `Cc1c2cnn(CC(=O)NCCCN3CC(C)CC(C)C3)c(=O)c2c(C)n1Cc1ccc(Cl)cc1` (centres undefined), the inhibition (at 35 µM) was -3.1% (inactive).

With `COC(=O)c1sccc1NC(=O)c1ccc(Cl)cc1`, the inhibition (at 35 µM) is -1.7% (inactive).

As to `Cc1ccc(OCC(=O)Nc2ccc(C(=O)O)cc2NC(=O)COc2ccc(C)c(C)c2)cc1C`, the inhibition (at 35 µM) is 4.8% (inactive).

Consider `O=C(/C=C/c1ccco1)Nc1ccc(Oc2ccccc2)cc1`, for which the inhibition (at 35 µM) was 2.4% (inactive).

Consider `Cc1ccc(NC2CCCN(C(=O)CCC3(C)CC3)C2)cc1C` (centres undefined), for which the inhibition (at 35 µM) is -6.4% (inactive).

As for `COc1ccccc1C(=O)N/C(=C/c1ccc2c(c1)OCO2)C(=O)Nc1cccc(C(=O)O)c1`, the inhibition (at 35 µM) is -11.5% (inactive).

Regarding `O=C(Nc1ccc(S(=O)(=O)Nc2ccccn2)cc1)c1ccccc1`, the inhibition (at 35 µM) was -9.1% (inactive).

In the case of `NC(=O)c1c(NC(=O)CSc2nnc(-c3ccco3)n2N)sc2c1CCCC2`, the inhibition by setting is: (at 35 µM) 65.9% (active); (confirmation average, at 20 µM) 96.5%.

On to `O=C(O)CCCC(=O)N1N=C(c2ccco2)CC1c1ccco1` (centres undefined), for which the inhibition (at 35 µM) is 7.4% (inactive).

As for `Fc1cc(F)c2nc(Nc3nc4c(F)cccc4s3)sc2c1`, under “at 35 µM”, the inhibition is 11.5% (inactive).

Turning to `COc1ccc(NS(=O)(=O)c2cc(NC(=O)C3CCCCC3)ccc2N2CCOCC2)cc1`, the inhibition reads like this: (at 35 µM) 13.7% (active); (confirmation average, at 20 µM) 81.1%.

For the molecule `CC(=O)NC(Cc1ccc(F)c(F)c1)C(=O)NC1CCN(C(=O)c2ccc(C)cc2)CC1` (centres undefined), where the note is “at 35 µM”, the inhibition was -14.2% (inactive).

In the case of `Cc1cc2ccccc2n1CCNC(=O)COc1ccc2ccccc2c1`, the inhibition (at 35 µM) was 21% (inactive).

Turning to `Cc1cccn2c(=O)c3cc(C(=O)NCC4CCCO4)c(=N)n(Cc4ccc(F)cc4)c3nc12` (centres undefined), under “at 35 µM”, the inhibition is -14.9% (inactive).

`CCN(CC)S(=O)(=O)c1ccc(N2CC(C(=O)NCc3cccnc3)CC2=O)cc1` (centres undefined): the inhibition (at 35 µM) is -0.4% (inactive).

As to `Cc1cccc(NC(=O)/C=C/c2ccc3c(c2)OCO3)n1`, under “at 35 µM”, the inhibition was -2.1% (inactive).

Consider `COc1ccc(N(CC(=O)NCCSCc2cccc(Cl)c2)S(C)(=O)=O)cc1`, for which the inhibition (at 35 µM) was -10.9% (inactive).

For the molecule `CCOCCCN(C(=O)Cn1nnc(-c2ccc(OC)c(OC)c2)n1)C(CC)C(=O)NC1CCCC1` (centres undefined), the inhibition by setting is: (at 35 µM) -12.4% (active); (confirmation average, at 20 µM) 91%.

Turning to `Cc1ccc(-n2nc3ccc(NC(=O)/C=C/c4ccco4)cc3n2)cc1C`, the inhibition is 71.7% (active) (at 35 µM) and 73.8% (confirmation average, at 20 µM).

For `Oc1c(Cl)cc(Cl)c(Cl)c1Cc1c(O)c(Cl)cc(Cl)c1Cl`, the inhibition (at 35 µM) was 51% (active) and the inhibition (confirmation average, at 20 µM) stood at 96.3%.

As for `O=C(COc1ccc(Cl)cc1)Nc1ccccc1CO`, the inhibition (at 35 µM) is -15.9% (inactive).

For `Cc1ccc2[nH]c3c(c2c1)CN(C(=O)CN1CCN(c2ccccc2)CC1)CC3`, the inhibition (at 35 µM) is 76.8% (active).

With `O=C(NC(=S)Nc1ccc(S(=O)(=O)N2CCOCC2)cc1)c1ccccc1[N+](=O)[O-]`, the inhibition (at 35 µM) is 6.8% (inactive).

Consider `CC(NC(=O)Cn1cc(C(F)(F)F)cc(Cl)c1=O)c1ccccc1` (centres undefined), for which the inhibition (at 35 µM) was 4.6% (inactive).

For `COc1cccc(Nc2ncccc2C(=O)O)c1`, the inhibition (at 35 µM) was -3.4% (inactive).

With `COc1ccc(N2CCN(C(=S)Nc3ccc(S(N)(=O)=O)cc3)CC2)cc1`, under “at 35 µM”, the inhibition was -13.4% (inactive).

Regarding `CNc1nc(-c2ccccc2)cc(-c2ccccc2)n1`, the inhibition (at 35 µM) was -3.9% (inactive).

For the molecule `O=C(O)CC(c1ccccc1F)N1Cc2ccccc2C1=O` (centres undefined), the inhibition (at 35 µM) is 0.1% (inactive).

For the molecule `Cc1ccsc1-c1cc(C(=O)O)c2c(ccc3ccccc32)n1`, the inhibition (at 35 µM) was 30.1% (inactive).

Turning to `CCc1ccccc1NC(=O)CN(C)C(=O)COc1ccc(C)nc1[N+](=O)[O-]`, the inhibition (at 35 µM) was 1.9% (inactive).

In the case of `CC(Cc1ccccc1)C(=O)N(C)Cc1ccccc1` (centres undefined), under “at 35 µM”, the inhibition was -2.7% (inactive).
